In ChEMBL document CHEMBL4296182, “CO-ADD screening of NIH NCI Diversity Set V”:
For part of these data: Potency and affinity values are given separately.

How the values were obtained:
[1] = tested on: Staphylococcus aureus; assay: Antibacterial activity against Staphylococcus aureus MRSA ATCC 43300 (CO-ADD:GP_020); MIC in CAMBH media using NBS plates, by Resazurin F(560/590); format: functional; settings: Concentration 20 uM, ASSAY_TEST Inhibition of Bacterial Growth, detection method Resazurin, Fluorescence (ex560/em590), MEDIA CAMHB, plate type 384well, CORNING #3640, time 18 hr
[2] = tested on: Acinetobacter baumannii; assay: Antibacterial activity against Acinetobacter baumannii ATCC 19606 (CO-ADD:GN_034); MIC in CAMBH media using NBS plates, by Resazurin F(560/590); format: functional; settings: Concentration 20 uM, ASSAY_TEST Inhibition of Bacterial Growth, detection method Resazurin, Fluorescence (ex560/em590), MEDIA CAMHB, plate type 384well, CORNING #3640, time 18 hr
[3] = tested on: Escherichia coli; assay: Antibacterial activity against Escherichia coli ATCC 25922 (CO-ADD:GN_001); MIC in CAMBH media using NBS plates, by Resazurin F(560/590); format: functional; settings: Concentration 20 uM, ASSAY_TEST Inhibition of Bacterial Growth, detection method Resazurin, Fluorescence (ex560/em590), MEDIA CAMHB, plate type 384well, CORNING #3640, time 18 hr
[4] = tested on: Klebsiella pneumoniae; settings: Concentration 20 uM; ASSAY_TEST Inhibition of Bacterial Growth; detection method Absorption (OD600); MEDIA CAMHB; plate type 384well; NBS; CORNING #3640; time 18 hr
[5] = tested on: Candida albicans; settings: 20 µM
[6] = tested on: Cryptococcus neoformans; settings: Concentration 20 uM; ASSAY_TEST Inhibition of Fungal Growth; detection method Resazurin; Absorption (OD600-OD570); plate type 384well; NBS; CORNING #3640

| Structure (SMILES) | Inhibition [1] [%] | Inhibition [2] [%] | Inhibition [3] [%] | Inhibition [4] [%] | Inhibition [5] [%] | Inhibition [6] [%] |
| --- | --- | --- | --- | --- | --- | --- |
| Cc1cc2cc3c(=O)[nH]c(=O)cc-3n(CC(O)C(O)C(O)CO)c2cc1C (stereo not given) | 10.31 | 8.52 | -0.29 | 10.28 | -1.58 | -7.62 |
| CCOC(=O)c1nc(O)c2c3c(sc2n1)CCCC3 | 16.28 | -13.3 | 15.58 | 5.02 | 10 | -8.42 |
| COC(=O)c1cc(C)c(C)cc1NC1OC(CO)C(O)C1O (stereo not given) | -3.53 | 7.51 | -12.77 | 12.31 | 6.05 | -3.92 |
| Nc1[nH]nc2nc(-c3ccccc3)nc(O)c12 | -2.47 | -10.04 | 2.06 | 6.75 | -0.22 | -3.34 |
| CN(C)Cc1c[nH]c2nccnc12 | 11.84 | -4.46 | 11.46 | 8.34 | 0.19 | 2.55 |
| CC1CC(C)(C)NC2(CCCC2)N1 (stereo not given) | 12.12 | -5.32 | 5.91 | 11.32 | -0.15 | -4.43 |
| CC(=O)NC1(C(=O)O)CCCC1 | 8.27 | -6.77 | 8.7 | 15.18 | 4.3 | 0.8 |
| Cn1ncc2c(Nc3ccc([N+](=O)[O-])cc3)nc(Cl)nc21 | -16.06 | 3.27 | -14.4 | -8.72 | -1.97 | -3.09 |
| Cn1ncc2c(Nc3ccccc3Cl)nc(Nc3ccccc3Cl)nc21 | 12.86 | -3.35 | -7.44 | 23.76 | 8.17 | -4.25 |
| O=c1[nH]cc(Cl)cc1Cl | 16.39 | -19.78 | 16.35 | 10.84 | -0.92 | 0.46 |
| O=S1(=O)CSCS(=O)(=O)C1 | -12.69 | -2.62 | -18.14 | 0.72 | 5.55 | 27.89 |
| Nc1ccc2c(c1)Cc1cc(Cl)c(Cl)cc1-2 | 12.19 | -1.44 | 15.96 | 4.46 | 8.7 | -5.33 |
| Cc1cc(O)cc2c1[C@H]1CC[C@]3(C)C(=O)CC[C@H]3[C@@H]1C=C2 | 24.45 | 13.8 | 29.29 | -0.57 | 12.1 | -1.77 |
| O=S1(=O)CCC(N(/N=C/c2ccco2)c2ccccc2)C1 (stereo not given) | 6.29 | -4.36 | -3.36 | 6.93 | -2.37 | -1.06 |
| COC(=O)C1=C(C(=O)OC)[C@@H]2CCC[C@H]1[C@H]1[C@@H]2N=NN1c1ccccc1 | 22.18 | -12.99 | 6.51 | 9.18 | 2.48 | 8.73 |
| NNC(=O)Cc1cc(O)[nH]n1 | 0.66 | -1.89 | 4.91 | -1.33 | 1.93 | -9.5 |
| CC(C)c1cc(C(F)(F)F)nc(NNc2nc(C(C)C)cc(C(F)(F)F)n2)n1 | 18.88 | -11.48 | 9.37 | 26.13 | 9.95 | -5.35 |
| CCN(CC)C(=O)Cn1ccc(NC(C)=O)nc1=O | -5.08 | -19.36 | 5.52 | 3.42 | 0.38 | -8.8 |
| Cc1cccc(N2CCN(CC(O)COc3ccccc3Cl)CC2)c1 (stereo not given) | 6.25 | 7.51 | 7.94 | 12.03 | -0.3 | -18.69 |
| C#CCOCC1CN(c2ccccc2)C(=O)O1 (stereo not given) | -1.12 | 12.08 | 6.4 | 9.96 | 6.35 | -15.19 |
| N[C@H](C(=O)O)[C@H]1ON=C(Cl)[C@@H]1O | 11.62 | -0.47 | 10.43 | 5 | 2.6 | -3.55 |
| COc1ccc(/C(C#N)=C/c2cccnc2)cc1 | 17.02 | -13.68 | 11.08 | 6.19 | 11.3 | -16.52 |
| c1ccc2cc(OCCOCCOc3ccc4ccccc4c3)ccc2c1 | 11.38 | 0.36 | 5.4 | 11.21 | 5.37 | -6.02 |
| Cc1ccc(Nc2nnc(-c3ccc4c(c3)OCO4)o2)c(C)c1 | 30.86 | -8.42 | 5.86 | 21.23 | 28.8 | -3.73 |
| c1ccc(-c2ccc(-c3nccc4ccccc34)[nH]2)cc1 | -4.96 | -13.85 | 6.1 | 4.74 | 14 | -7.81 |
